# Source: PubChem
# The list is not random: actives were taken first. Their share in the collection is about 2.1%.
# TDP43 rescue = qHTS of TDP-43 Inhibitors; Potency, µM (highest dose often 46.1 µM), inactives show at the top dose growth rescue (activation), actives largely listed as activators; 410,000 compounds, 1.8% hits; TDP-43 expressing yeast growth rescue, BacTiter-Glo, 24 h; note: % of control where 0% means no effect; nearly all actives have a fitted effect of over 50% in size
#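 In this qHTS, compounds that restore growth of yeast expressing TDP-43 appear as activators. Cells (OD600=0.02, galactose medium, raffinose-pregrown) are incubated with compound 24 hr at 30 deg C and growth is quantified by BacTiter-Glo.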
# FUS suppressor = qHTS for Suppressors of FUS Proteinopathy: Primary screen using FUS-linked yeast assay | S. cerevisiae FUS-expressing, growth rescue, OD600, 24 h | Potency, µM (doses to about 76.6 µM), hits mostly activators | 390,000 compounds, 0.24% hits;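 note: plate controls were DMSO vehicle for no effect and reference control for full effect; nearly all actives have a fitted effect of over 55% in size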
#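 Compound concentration series was pinned onto galactose-induced FUS-expressing yeast seeded at OD 0.005. Plates sat 24hr at 30C; absorbance at 600 nm gave growth. DMSO served as background control.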
# Abeta yeast res = qHTS for compounds that reverse cellular toxicity of Amyloid beta (A-beta) peptide in yeast: Primary Screen | yeast expressing A-beta42, growth rescue, OD600, 48 h; response scale: 0% DMSO, 100% iron-clioquinol control | Potency, µM (highest dose often 46.1 µM), hits mostly activators | 410,000 compounds, 0.063% hits; note: nearly all actives have a fitted effect of over 55% in size
#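 Yeast A-beta toxicity model in growth medium with pinned compounds, 48 h at 30 C; growth read as absorbance at 600 nm. Normalized to FeCl3/clioquinol equimolar mix (positive) and DMSO (negative).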
# aSyn yeast inh = qHTS of alpha-syn Inhibitors. Yeast expressing alpha-synuclein, growth rescue, BacTiter-Glo, 24 h. Potency, µM (doses to about 46.1 µM), for the others: top-dose growth rescue (activation), most hits filed as activators. 370,000 compounds, 0.14% hits. AID 652106, 2013; note: % of control where 0% means no effect; nearly all actives have a fitted effect of over 65% in size
#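 Readout is rescue of growth in alpha-synuclein-expressing yeast, so inhibitors of toxicity appear as activators. Growth after 24 hr at 30 deg C in galactose medium is quantified by luminescence.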
# Active calls of the source: *; i = inactive; ? = inconclusive; . = no result shown; [ ] = remark or other dose. Calls come from the whole dose curve; as a rule, active = well fitted curve in the direction sought with a large enough effect; inconclusive = small, poorly fitted or top-dose-only effect, or another doubt; inactive = no such curve, though single readings can be large; an effect the other way counts as inactive or inconclusive. Potency is the fitted concentration of half-maximal effect.
SMILES,TDP43 rescue,FUS suppressor,Abeta yeast res,aSyn yeast inh
CCCCC1Cc2[nH][nH]c(=O)c2C(c2ccc(Cl)cc2)O1 (stereo not drawn),11µM*,?,i,-5%
CCN1CCN(c2c(S(=O)(=O)c3ccc(OC)cc3)cnc3cc(OC)c(OC)cc23)CC1,19%,i,i,.
O=C(COC(=O)C1CCN(c2ccc(C(F)(F)F)cn2)CC1)NCc1cccc(Cl)c1,?,i,i,-19%
Oc1ccccc1/C=N/NC(=S)NC1CC2C=CC1C2 (stereo not drawn),16%,i,11µM*,24%
CCCSc1nnc(NC(=O)c2sc3nc(-c4cccs4)ccc3c2N)s1,-9%,13µM*,i,2%
N#Cc1cn(-c2ccccc2)nc1-c1ccco1,8.9µM*,i,i,.
CCCCCCCCN1C(=O)[C@H](CC(=O)NCc2ccc(OC)c(OC)c2)C[C@@]2(C(=O)OC)CC(C)(C)CC=C12,22µM*,?,i,?
OCc1cn(-c2ccccc2)nc1-c1cccnc1,8%,i,i,0%
O=C(Nc1ncc2c(n1)-c1ccccc1CC2)c1cccc(Cl)c1,13µM*,.,i,-2%
CCNc1nc(NC(C)C)nc(SCCOc2ccc(C)cc2)n1,13µM*,i,i,-12%
CN(C(=O)c1ccccc1)C(=O)c1ccccc1,6%,i,i,-3%
Cc1ccc(C)c(Oc2nnnn2-c2ccccc2)c1,11µM*,i,i,-2%
CC1=NOC(=O)/C1=C/c1ccc(O)c(Cl)c1,18%,i,i,-8%
CCN(CC)CCCNC(=O)C1c2ccccc2C(=O)N(C)C1c1ccc(OC)cc1 (stereo not drawn),22µM*,i,i,-4%
O=c1c(Sc2ccccc2)c(C(F)(F)F)[nH]n1-c1ccccc1,14µM*,i,i,.
O=C(NNC(=O)c1ccco1)c1ccccc1,-11%,i,i,-14%
Cc1ccc(CNS(=O)(=O)c2ccc(Cl)s2)cc1,13µM*,i,i,9%
CCc1ccc(S(=O)(=O)NCCc2csc(-c3cccnc3)n2)s1,13µM*,i,?,-26%
Cc1c(C(=O)NCc2ccccc2)sc2nc3n(c(=O)c12)CCCCC3,?,i,i,.
O=C(CSc1nnc(COc2ccccc2Cl)o1)NC(=O)NC1CCCC1,3%,?,i,18µM*
CC1CC(C)CN(C(=O)c2ccc3c(c2NCCO)C(=O)c2ccccc2C3=O)C1 (stereo not drawn),18µM*,i,i,-1%
CCOC(=O)N1CCN(C(=O)C[C@H]2C[C@@]3(C(=O)OC)C(=C[C@H](C(C)C)O[C@@H]3C3CC3)N(CCc3ccc(OC)c(OC)c3)C2=O)CC1,.,i,.,.
CCN(CC)c1ccc2c(c1)oc(=O)c1c(Cl)cc(=O)oc12,21%,.,i,13µM*
O=C(Nc1ccccc1)c1ccc(-c2ccc(Br)cc2)o1,13µM*,i,i,-21%
COCCCN1C(=O)[C@H](CC(=O)NCCC(C)C)[C@]2(C(=O)OC)CCCCC=C12,.,i,.,.
SMILES,TDP43 rescue,FUS suppressor,Abeta yeast res,aSyn yeast inh
CC1=C(c2ccc(C)c(C)c2)S(=O)(=O)N(Cc2ccc(C(=O)Nc3cc(F)ccc3F)cc2)C1=O,21%,i,i,.
CCCCN(C)C(=O)C1CCN(S(=O)(=O)c2ccc3[nH]c(=O)oc3c2)CC1,.,i,.,.
Cc1ccccc1C(=O)Nc1sc2c(c1C(=O)N1CCC(C)CC1)CCC(C)C2 (stereo not drawn),27%,i,i,.
N/C(=N\OC(=O)CCCOc1ccc(Cl)cc1Cl)c1ccccn1,14µM*,i,i,2%
Cc1cccc(CSc2ncc(CO)n2Cc2ccc(F)cc2)c1,6%,i,i,-1%
CC(=O)N1CCc2cc(Br)c(S(=O)(=O)NCc3ccc(Cl)cc3)cc21,.,i,.,.
CCOc1ccccc1NC(=O)c1c(C)cc(C)nc1SCC(=O)c1cccc(OC)c1,?,i,i,.
COc1cccc(CNC(=O)CSCc2cnn(-c3ccccc3)c2-n2cccc2)c1OC,?,i,i,21%
Cc1ccc(C)c(NC(=O)CSc2ncc3c(n2)-c2cc(Cl)ccc2N(Cc2ccccc2F)S3(=O)=O)c1,0%,i,i,.
O=C(C1CCCCC1)N(Cc1cccnc1)c1nc2c(F)cc(F)cc2s1,?,i,i,.
Cc1ccc(CN=c2c([N+](=O)[O-])nn(-c3cccc(Cl)c3)n2O)cc1,10µM*,i,?,10%
CCOc1ccc(C(=O)N2CCC(c3nc(-c4ccc(S(=O)(=O)N5CCCC5)cc4)no3)CC2)cc1,16%,i,i,.
COc1ccc(C(=O)Nc2cc(C(=O)O)cc(C(=O)O)c2)cc1Cl,-24%,i,i,-5%
Cc1ccccc1N/N=C1\CCCNC1=O,16%,i,i,-8%
Clc1ccccc1C1=Nn2c(nnc2-c2ccncc2)SC1,11µM*,i,i,10%
CCC(NC(=S)NCc1ccc(F)cc1)c1ccccc1 (stereo not drawn),16%,i,11µM*,-2%
Cc1ccc(NC(=O)c2cccs2)cc1,-23%,28µM*,i,-27%
Fc1ccc(-c2nc3ccc(Br)cn3c2Cc2cccc(F)c2)cc1,16%,i,i,-8%
CCOC(=O)C1=C(Nc2ccc(Cl)cc2)OCC1=O,11µM*,i,i,-1%
CC(C)Cn1c(-c2ccc(Br)cc2)c[nH]c1=S,-15%[0.397 µM],i,3.2µM*,10%
CCNc1nc(Cl)nc(NC2CCCCC2)n1,13µM*,i,i,-8%
COCCCNc1cc(C)nc2ccccc12,3%,i,i,0%
Cc1nc2ccc(NS(=O)(=O)c3ccc(C)c(C)c3)cc2s1,27%,i,i,19%
Cc1ccc(SCCNC(=O)c2ccc(C)c(S(=O)(=O)Nc3cccc(C)c3)c2)cc1,-9%,32µM*,i,20%
COc1cc(NC(=O)Nc2ccc3c(c2)OCO3)cc(OC)c1OC,2%,i,i,2%
O=C(c1cc2ccc3cccnc3c2[nH]1)N1CCN(c2ccc(Cl)cc2)CC1,-6%,i,i,.
